HCMV antiviral: inhibitors of human cytomegalovirus. activity change, negative = inhibition, % at 57.5 µM. HFF cells, HCMV-luciferase reporter, 72 h; active compounds read low. 410,000 compounds, 4.5% hits; in the data active means activity change below about -60%; inconclusive means no clear call, values can overlap the other calls; inactive means above about -39%
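Screen run at 2 compound doses on HFFs infected with reporter HCMV, MOI 1 PFU/cell. Luciferase activity from cell lysates at 72 h post infection gave inhibition relative to buffer-only and Salinomycin wells.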
FMDV antiviral: blocks foot and mouth disease virus. AID 1159524. Potency, µM (highest dose often 57.9 µM), inactives show at the top dose activity change, negative = inhibition, most hits filed as inhibitors. FMDV antiviral cell-based qHTS. 410,000 compounds, 1.2% hits; calls by dose curve; tested in HEK293T cells; further: read-out not given here; potency means the concentration at half of the fitted maximal effect; nearly all actives have a fitted effect of over 45% in size
Vaccinia Venus: vaccinia inhibition (Venus reporter) | Vaccinia virus Venus reporter expression, fluorescence | AID 720580 | Potency, µM (top dose mostly 36.5 µM), for inactives: top-dose activity change, negative = inhibition, actives largely listed as inhibitors | 330,000 compounds, 0.46% hits; calls by dose curve; tested in A549 cells; further: potency means the concentration at half of the fitted maximal effect; nearly all actives have a fitted effect of over 30% in size
LASV entry inh: blocks Lassa virus binding to or entry into cells; Lassa virus pseudotype entry inhibition, cell reporter; Potency, µM (doses to about 37.9 µM), without a hit: at the top dose activity change, negative = inhibition, actives largely listed as inhibitors; 300,000 compounds, 1.2% hits; calls by dose curve; tested in HEK293 cells; further: potency means the concentration at half of the fitted maximal effect; nearly all actives have a fitted effect of over 50% in size
Marburg entry inh: inhibitors of Marburg virus binding or cell entry; AID 540276; Marburg virus pseudotyped entry inhibition, cell reporter; 300,000 compounds, 1.8% hits; Potency, µM (series often up to 37.8 µM), inactives show at the top dose activity change, negative = inhibition, actives largely listed as inhibitors; calls by dose curve; tested in HEK293 cells; further: potency means the concentration at half of the fitted maximal effect
VACV mCherry inh: inhibitors of vaccinia virus infection (mCherry reporter signal). Vaccinia virus mCherry reporter infection, fluorescence. Potency, µM (titrated, usually from 36.5 µM), for inactives: at the highest dose activity change, negative = inhibition, hits mostly inhibitors. 310,000 compounds, 0.63% hits. AID 720579; calls by dose curve; tested in A549 cells; further: potency means the concentration at half of the fitted maximal effect; nearly all actives have a fitted effect of over 35% in size
* = called active by the depositor; i = inactive; ? = inconclusive; . = not tested or not shown; ! = a repeat was not active; [ ] = dose if it differs, or a comment. An excerpt weighted towards active compounds, which were near 6.5% of everything screened. On the % scale 0 is the no-effect control and ±100 the full control effect.

SMILES	HCMV antiviral	FMDV antiviral	Vaccinia Venus	LASV entry inh	Marburg entry inh	VACV mCherry inh
O=C(NCCN1CCCC1)c1ccc2c(c1)N(Cc1cccc(Cl)c1)C(=O)c1ccccc1S2(=O)=O	-77*	4%	.	.	.	.
CCCC(C(=O)NC1CCCC1)N(C(=O)Cn1nnc(-c2ccc(C)o2)n1)c1ccccc1F (stereo not given)	-8	6%	5%	-17%[46.1 µM]	?	-4%
Cn1c(=O)n(Cc2ccc(Cl)cc2)c(=O)c2c1nc1n2CCN1Cc1ccco1	-86*	?	.	?	-23%	.
Cc1cccc(CS(=O)(=O)c2ncc(Cl)c(C(=O)Nc3nc4ccc(F)cc4s3)n2)c1	-60*	16µM*	?	?	2%[46.1 µM]	?
COC(=O)c1cc2oc(C)cc2n1CC(=O)Nc1ccc(C)cc1C	-20	-6%	-3%	.	?	-6%
O=C(CC(=O)NCc1ccc(Cl)cc1)NCc1ccccc1	-13	-26%	.	.	.	.
COc1ccc([C@H]2/C(=C(\O)c3cnn(-c4ccccc4)c3C)C(=O)C(=O)N2CCN(C)C)cc1OC	.	.	.	.	3%[46.1 µM]	.
Cc1cccc(C)c1NC(=O)c1nc(S(=O)(=O)Cc2ccccc2F)ncc1Cl	.	.	-10%	.	.	i
CCN(CC)S(=O)(=O)c1ccc(NC(=O)c2ccc(CN3CCOCC3)cc2)cc1	-95*	.	?	?	?	?
C=CCNc1ncnc2c1cnn2-c1ccc(C)cc1C	89	19%	-23%	.	.	i
CC(C)(C)c1nc(N2CCN(C(=O)c3ccco3)CC2)c2nnn(Cc3ccccc3)c2n1	?	28µM*	.	26µM*	?	.
COc1ccc(CCNc2oc(COc3ccccc3F)nc2C#N)cc1OC	-3	0%	-26%	?	?	i
COc1ccc(N=C2c3ccccc3-c3ccc([N+](=O)[O-])cc32)cc1	-9	-14%	-13%	?	?	-14%
COc1ccccc1CNc1cc(-c2ccccc2)nc2nncn12	-87*	-16%	-8%	-5%[46.1 µM]	?	-20%
COc1cc(-c2n[nH]c3ccnc(-c4cccc5ncccc45)c23)cc(OC)c1OC	4	.	.	.	.	.
CC1=NS(=O)(=O)c2cc(Cl)ccc2N1	24	43%	-8%	?	13µM*!	0%
CC(C)(C)c1ccc(C(=O)NNC(=O)c2cccc(Br)c2)cc1	-73*	18%	.	?	?	.
Cc1ccc(OCCCCN2CCC(C)CC2)c(Br)c1	-67*	-10%	-15%	?	15µM*	i
COc1cc(OC)cc(-c2nnc(NC(=O)c3ccc4c(c3)OCCO4)o2)c1	-61*	-16%	.	.	.	.
N[C@@H](Cc1ccccc1)c1nnc(SCc2ccccc2F)o1	20	0%	?	8%	5%	11µM*
COc1cccc(NC(=O)C(=O)NCCCn2ccnc2)c1	-64*	45%	10%	20%	-9%[46.1 µM]	9%
Cc1ccc2nc(-c3ccccc3C)c(CN(CC3CCCO3)C(=O)c3cccs3)cc2c1 (stereo not given)	.	-5%	-9%	.	.	-3%
Cc1ccc(NC(=S)NCCc2ccccc2)c(C)c1	?	-4%	-6%	9%	30%	-15%
CCCCNC(=O)O[C@H]1CC[C@@]23CCCN2C(=O)CCC[C@H]3[C@H]1Cc1ccccc1	-17	.	.	.	.	.
COc1ccc(CNC(=O)COc2ccc(C(=O)c3ccc(F)cc3)cc2)cc1	-20	0%	-22%	?	-45%	?
SMILES	HCMV antiviral	FMDV antiviral	Vaccinia Venus	LASV entry inh	Marburg entry inh	VACV mCherry inh
CN1CCN(c2nccc3[nH]c(-c4ccccc4Cl)nc23)CC1	-5	.	.	.	.	.
Cc1nc(SCc2ccccc2C)n[nH]1	37	31%	.	5%	28%	.
O=C(Cc1cc(=O)[nH][nH]1)N/N=C/c1cccc(Cl)c1Cl	-102*!	-10%	-9%	-2%	?	i
COc1ccccc1N1CCN(C2CCCN(C(=O)CC(F)(F)F)C2)CC1 (stereo not given)	35	-19%	.	.	.	.
Cc1ccc(S(=O)(=O)N(C)c2ccc(C(=O)N(C)Cc3nc4ccccc4c(=O)[nH]3)cc2)cc1	-8	-13%	?	6%	?	?
Cc1ccc(NC(=O)C(C)c2cccc(C(=O)c3ccccc3)c2)cc1O (stereo not given)	-62*	?	?	?	?	?
O=S(=O)(c1ccc(-c2csc(-c3cccnc3)n2)cc1)N1CCCCC1	-62*	?	.	-3%	?	.
COC(=O)C[C@H]1CC[C@@H](NC(=O)Nc2c(C)noc2C)[C@@H](CO)O1	-65*	-11%	29%	.	.	-2%
COC(=O)C(Cc1ccccc1)NC(=O)CC(C)CC(=O)Nc1ccc(C)cc1 (stereo not given)	55	-12%	.	.	.	.
CC1CCCN(C2(O)C(=O)Nc3ccc([N+](=O)[O-])cc32)C1 (stereo not given)	-63*	-4%	.	.	.	.
CSc1cccc(NC(C)C(=O)NCc2ccccc2)c1 (stereo not given)	-65*	-3%	-7%	-5%	-26%[46.1 µM]	-17%
CC1CCc2c(sc(NC(=O)Cn3nnc(-c4ccc(C(F)(F)F)cc4)n3)c2C#N)C1 (stereo not given)	5	-20%	0%	-1%[46.1 µM]	6%[46.1 µM]	-1%
COC(=O)C1CCN(Cc2ccc3c(c2)CN(C(=O)c2cc(C)nc(C)n2)CCO3)CC1	.	5%	-9%	.	.	-16%
CCN(CC)Cc1cc(Nc2c3ccccc3nc3c4ccccc4n(C)c23)cc(CN(CC)CC)c1O	-25	-18%	11µM*	11µM*	?	-21%
COc1ccc(Nc2c3c(nc4ccc(NC(=O)/C=C/c5cc(OC)c(OC)c(OC)c5)cc24)CCCC3)cc1OC	-102*	0%	-17%[7.34 µM]	?	?	-10%[7.34 µM]
COc1ccc(CCNC(=O)c2cnn(-c3nccc(-c4ccco4)n3)c2C)cc1	.	39%	-5%	.	.	-18%
CCC1CN2CCc3cc(OC)c(OC)cc3C2CC1CC1NCCc2c1[nH]c1ccc(O)cc21 (stereo not given)	-99*	?	5.6µM*	0.5µM*	0.22µM*	?
O=C(Nc1ccc(N2CCN(Cc3ccccc3Cl)CC2)cc1)c1cccnc1	-64*	?	-11%	-3%	?	-22%
COC(=O)c1ccccc1C(=O)NCC1Cc2cc(-c3nc(C)cnc3C)ccc2O1 (stereo not given)	.	-3%	-1%	.	.	-3%
CN1CCN(C(=O)CCN2C(=O)/C(=C\c3ccc(Cl)cc3Cl)SC2=S)CC1	-18	35µM*	149%	?	1%[46.1 µM]	9%
CC1CCc2cc(F)cc3c(=O)c(C(=O)O)cn1c23 (stereo not given)	-71*	-12%	-7%	10%	3%	-9%
CN(Cc1cnc2ccccn12)C1CCN(c2cccc(NC(=O)c3cccnc3)c2)CC1	.	-25%	-7%	.	.	-17%
CCOc1ccc(C(=O)NCC(=O)OCc2c(F)cccc2Cl)cc1	-67*	19%	-6%	5%	?	-14%

Compound activity (PubChem BioAssay)
